This is part of a sample that, as a whole, favours compounds with a hit. Of some 83,000 tested, about 20% had one in any assay.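 Treatment: one concentration, 48 hours, 96-well format. Scoring: percent growth, with anything below 10 considered active.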 Active and inactive are the calls of the source.

The test deals with K-562 leukemia. The experiment in a line: NCI-60 one-dose screen, 48 h (100 = growth as untreated, 0 = no growth, -100 = all killed). As to conditions: 10 µM unless noted.
In the case of `O=C(/C=C/c1ccc(Cl)cc1)c1ccc(NC(=O)N2CCN(c3cc4c(cc3F)c(=O)c(C(=O)O)cn4C3CC3)CC2)cc1`, the growth is 65% (inactive). Regarding `O=C(/C=C(/C=C/c1csc2ccccc12)OB(F)F)/C=C/c1csc2ccccc12`, the growth was 23.2% (inactive).

Turning to `CN1CCN(C(=O)[C@]23CCC(C)(C)C[C@H]2C2=CC[C@@H]4[C@@]5(C)C/C(=C/c6cccnc6)C(=O)C(C)(C)[C@@H]5CC[C@@]4(C)[C@]2(C)CC3)CC1`, the growth is 10.9% (inactive). In the case of `CC1=CCC(OC(=O)C(C)(O)CCC(O)(C(=O)OC2(C)C=CC(O)(C(C)C)CC2)C(C)C)(C(C)C)CC1` (stereo not drawn) it was 105% (inactive); in that of `NC1=NN=C(N)C1=Cc1cc2ccccc2n2nnnc12`, 92.9% (inactive); in that of `COc1ccc(NC(N)=NCCCOc2ccc(F)cc2)cc1`, 91.5% (inactive). In the case of `O=C1c2ccc3c4c(ccc(c24)C(=O)N1CCCNCc1ccccc1)C(=O)N(CCCNCc1ccccc1)C3=O`, the growth is -47.9% (active).

As to `O=C(NCCNc1nccc(-c2c(-c3cccc(F)c3)nc3sccn23)n1)c1ccc(Cl)cc1`, the growth is 54.4% (inactive). With `C=C1C(=O)O[C@H]2[C@H]1CC/C(COC(=O)NCCc1c[nH]c3ccc(OC)cc13)=C\CC[C@@]1(C)O[C@@H]21` the figure was 3.56% (active); with `COc1cc(CC(=O)c2ccc(O)c(OC)c2)ccc1O`, 89.1% (inactive); with `CCN(CC)c1ccc(/C=N/NC(=O)CSc2nc3ccccc3c(=O)n2CCc2ccc(S(N)(=O)=O)cc2)c(O)c1`, 7.07% (active). Consider `Cc1ccc(-n2c3c(c(-c4ccccc4)c2-c2ccccc2)C2=NCCN2C=N3)cc1`, for which the growth is 64.2% (inactive). `CN1CCN(C(=O)[C@]23CCC(C)(C)C[C@H]2C2=CC[C@@H]4[C@@]5(C)C/C(=C/c6ccncc6)C(=O)C(C)(C)[C@@H]5CC[C@@]4(C)[C@]2(C)CC3)CC1`: the growth was 19% (inactive). For the molecule `C=C(C)[C@@H]1CC[C@]2(C(=O)N3CCN(C)CC3)CC[C@]3(C)[C@H](CC[C@@H]4[C@@]5(C)C/C(=C/c6cccnc6)C(=O)C(C)(C)[C@@H]5CC[C@]43C)[C@@H]12`, the growth was 21.9% (inactive). For the molecule `N/C(=N\C(N)=N\c1nc2ccccc2s1)c1cccc(Cl)c1`, the growth is 72.8% (inactive). With `CCOC(=O)Nc1ccc(-c2ccc3c(c2)NC(=O)/C3=C\c2ccc[nH]2)cc1` the figure was 92.3% (inactive).

For `CCNC(=O)Oc1ccc(/C(=C(\C)c2ccccc2)c2ccc(OCCN(CC)CC)cc2)cc1`, the growth was 18.9% (inactive).

For `CCOC(=O)/C(C#N)=C1/NNC(=Nc2cccnc2)S1`, the growth was 99.8% (inactive). As for `COc1cccc(-c2nc3occn3c2-c2ccnc(NCCCNS(=O)(=O)c3ccc(C(F)(F)F)cc3)n2)c1`, the growth was 69.8% (inactive). In the case of `CC(=O)Nc1ccc(-n2cnc3cc(-c4ccc(OCCN5CCCCC5)cc4)ccc32)cc1` it was 1.57% (active); in that of `Cn1ccnc1C(=O)/C=C/c1ccc(CC(=O)Nc2ccc(Cl)cc2)cc1`, 7.81% (active); in that of `C=CCN1C(=O)/C(=C/C(=O)OC)S/C1=N\NC(=O)c1cc2ccc1/C=C\c1ccc(cc1)/C=C\2`, 51.9% (inactive).

Consider `COc1ccc(/C=C(\C#N)n2nc3cccc(F)c3n2)cc1`, for which the growth is 82.8% (inactive). Turning to `N/C(=N\C(N)=N\c1nc2ccccc2s1)c1cnccn1`, the growth is 17.1% (inactive). As for `Cc1c(C(=O)NCCC(=O)NO)sc2ncnc(Nc3ccc(NC(=O)Nc4cccc(C(F)(F)F)c4)cc3)c12`, the growth was 104% (inactive).

With `O=C(Nc1ccc(-c2ccc3c(c2)NC(=O)/C3=C\c2ccc[nH]2)cc1)NC1CC1`, the growth was 92.5% (inactive). With `S=c1cc(S)c2cc(Br)ccc2[nH]1`, the growth is 94.9% (inactive). Regarding `CCCCOc1ccc(/C=N/Nc2cc(C)nc3ccc(Br)cc23)cc1`, the growth is -2.5% (active). `N/C(=N\C(N)=N\c1nc2ccccc2s1)c1ccnc(Br)c1`: the growth is 14% (inactive). In the case of `COc1cc(NC(C)CCCNC(=O)CCC(=O)NCCCNCCCCCCCCNCCCNC(=O)CCC(=O)NCCCC(C)Nc2cc(OC)cc3cccnc23)c2ncccc2c1` (stereo not drawn) it was 45.1% (inactive); in that of `COc1cc2nc(-c3ccc(C(F)(F)F)cc3)cc(OCCCN3CCOCC3)c2cc1OC`, 11.5% (inactive); in that of `O=C(Cn1c[n+](CC(=O)c2ccc(-c3ccccc3)cc2)c2ccccc21)Nc1cccc2cccnc12`, 12.6% (inactive).

As for `CC(Oc1ccc(C(=O)O)cc1C(F)(F)F)c1ccc(Oc2ccccc2)cn1` (stereo not drawn), the growth was 82.8% (inactive).

These data come from PubChem BioAssay (NCI).
